Experimental data published in the supplement of paper PMC10849652.
About 7,900 targets were measured; listed, in parts, are those with a hit and a random draw of the rest. About 0.6% of all pairs of compound and target were hits. Unmarked numbers belong to inactive results.

Legend:
Assay in all cases: log2 fold change, soluble protein after heating vs DMSO (PISA); higher = thermal stabilisation; K562 cells, 10 uM, 30 min; active = over 0.2 and 3.5 SD of the protein, either way, in both replicates (recomputed)
Tubastatin A = compound: CN1CCc2c(c3ccccc3n2Cc2ccc(C(=O)NO)cc2)C1 [Tubastatin A]
How it was run: (§1)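 For each measurement, 10 μM compound was applied for 30 min to K562 cells at 2×10^6 cells/mL. Aliquots were heated for 3 min across 48°C-58°C, pooled, and extracted in PBS with 0.5% NP-40 at 4°C; the supernatant after 21,000xg for 90 min was soluble protein. This was quantified by TMTpro 16plex LC-MS/MS with channel sums equalised, and thermal stability was reported relative to control samples from duplicates, on a log2 fold-change scale.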

[1] = compound: CNC(=O)C1=CC=CC=C1NC2=NC(=NC=C2Cl)NC3=C(C=C(C=C3)N4CCOCC4)OC
How it was run: as §1

rucaparib = compound: CNCc1ccc(-c2[nH]c3cc(F)cc4c3c2CCNC4=O)cc1 [rucaparib]
How it was run: as §1

encorafenib = compound: COC(=O)N[C@@H](C)CNc1nccc(-c2cn(C(C)C)nc2-c2cc(Cl)cc(NS(C)(=O)=O)c2F)n1 [encorafenib]
How it was run: as §1

[2] = compound: COC1=CC=C(C=C1)CN2C=CC3=C2C=C(C=C3)C(=O)NO
How it was run: as §1

alisertib = compound: COc1cc(Nc2ncc3c(n2)-c2ccc(Cl)cc2C(c2c(F)cccc2OC)=NC3)ccc1C(=O)O [alisertib]
How it was run: as §1

[3] = compound: COc1cc2nc(-c3cc(F)ccc3O)nc(N[C@@H]3CNC[C@H]3C(C)(C)O)c2cc1OC
How it was run: as §1

gefitinib = compound: COc1cc2ncnc(Nc3ccc(F)c(Cl)c3)c2cc1OCCCN1CCOCC1 [gefitinib]
How it was run: as §1

[4] = compound: COc1cccc2cc(-c3nc([C@H]4CC[C@H](C(=O)O)CC4)n4ncnc(N)c34)[nH]c12
How it was run: as §1

lapatinib = compound: CS(=O)(=O)CCNCc1ccc(-c2ccc3ncnc(Nc4ccc(OCc5cccc(F)c5)c(Cl)c4)c3c2)o1 [lapatinib]
How it was run: as §1

pictilisib = compound: CS(=O)(=O)N1CCN(Cc2cc3nc(-c4cccc5[nH]ncc45)nc(N4CCOCC4)c3s2)CC1 [pictilisib]
How it was run: as §1

sotrastaurin = compound: CN1CCN(c2nc(C3=C(c4c[nH]c5ccccc45)C(=O)NC3=O)c3ccccc3n2)CC1 [sotrastaurin]
How it was run: as §1

alvocidib = compound: CN1CC[C@H](c2c(O)cc(O)c3c(=O)cc(-c4ccccc4Cl)oc23)[C@H](O)C1 [alvocidib]
How it was run: as §1

defactinib = compound: CNC(=O)c1ccc(Nc2ncc(C(F)(F)F)c(NCc3nccnc3N(C)S(C)(=O)=O)n2)cc1 [defactinib]
How it was run: as §1

[5] = compound: COC(=O)[C@H](CCSC)NC(=O)C1=C(C=C(C=C1)NC[C@H](CS)N)C2=CC=CC=C2
How it was run: as §1

filanesib = compound: CON(C)C(=O)N1N=C(c2cc(F)ccc2F)S[C@@]1(CCCN)c1ccccc1 [filanesib]
How it was run: as §1

zotarolimus = compound: CO[C@H]1C[C@@H]2CC[C@@H](C)[C@@](O)(O2)C(=O)C(=O)N2CCCC[C@H]2C(=O)O[C@H]([C@H](C)C[C@@H]2CC[C@H](n3cnnn3)[C@H](OC)C2)CC(=O)[C@H](C)/C=C(\C)[C@@H](O)[C@@H](OC)C(=O)[C@H](C)C[C@H](C)/C=C/C=C/C=C/1C [zotarolimus]
How it was run: as §1

idasanutlin = compound: COc1cc(C(=O)O)ccc1NC(=O)[C@@H]1N[C@@H](CC(C)(C)C)[C@](C#N)(c2ccc(Cl)cc2F)[C@H]1c1cccc(Cl)c1F [idasanutlin]
How it was run: as §1

saracatinib = compound: CN1CCN(CCOc2cc(OC3CCOCC3)c3c(Nc4c(Cl)ccc5c4OCO5)ncnc3c2)CC1 [saracatinib]
How it was run: as §1

[6] = compound: CNc1nc(-c2ccc3c(N)n[nH]c3c2)cc(N2C[C@@H](C(=O)NC3CCCCC3)CC[C@H]2C)n1
How it was run: as §1

Chain of UniProt Q9UL54 (Q9UL54 whole entry, looked up): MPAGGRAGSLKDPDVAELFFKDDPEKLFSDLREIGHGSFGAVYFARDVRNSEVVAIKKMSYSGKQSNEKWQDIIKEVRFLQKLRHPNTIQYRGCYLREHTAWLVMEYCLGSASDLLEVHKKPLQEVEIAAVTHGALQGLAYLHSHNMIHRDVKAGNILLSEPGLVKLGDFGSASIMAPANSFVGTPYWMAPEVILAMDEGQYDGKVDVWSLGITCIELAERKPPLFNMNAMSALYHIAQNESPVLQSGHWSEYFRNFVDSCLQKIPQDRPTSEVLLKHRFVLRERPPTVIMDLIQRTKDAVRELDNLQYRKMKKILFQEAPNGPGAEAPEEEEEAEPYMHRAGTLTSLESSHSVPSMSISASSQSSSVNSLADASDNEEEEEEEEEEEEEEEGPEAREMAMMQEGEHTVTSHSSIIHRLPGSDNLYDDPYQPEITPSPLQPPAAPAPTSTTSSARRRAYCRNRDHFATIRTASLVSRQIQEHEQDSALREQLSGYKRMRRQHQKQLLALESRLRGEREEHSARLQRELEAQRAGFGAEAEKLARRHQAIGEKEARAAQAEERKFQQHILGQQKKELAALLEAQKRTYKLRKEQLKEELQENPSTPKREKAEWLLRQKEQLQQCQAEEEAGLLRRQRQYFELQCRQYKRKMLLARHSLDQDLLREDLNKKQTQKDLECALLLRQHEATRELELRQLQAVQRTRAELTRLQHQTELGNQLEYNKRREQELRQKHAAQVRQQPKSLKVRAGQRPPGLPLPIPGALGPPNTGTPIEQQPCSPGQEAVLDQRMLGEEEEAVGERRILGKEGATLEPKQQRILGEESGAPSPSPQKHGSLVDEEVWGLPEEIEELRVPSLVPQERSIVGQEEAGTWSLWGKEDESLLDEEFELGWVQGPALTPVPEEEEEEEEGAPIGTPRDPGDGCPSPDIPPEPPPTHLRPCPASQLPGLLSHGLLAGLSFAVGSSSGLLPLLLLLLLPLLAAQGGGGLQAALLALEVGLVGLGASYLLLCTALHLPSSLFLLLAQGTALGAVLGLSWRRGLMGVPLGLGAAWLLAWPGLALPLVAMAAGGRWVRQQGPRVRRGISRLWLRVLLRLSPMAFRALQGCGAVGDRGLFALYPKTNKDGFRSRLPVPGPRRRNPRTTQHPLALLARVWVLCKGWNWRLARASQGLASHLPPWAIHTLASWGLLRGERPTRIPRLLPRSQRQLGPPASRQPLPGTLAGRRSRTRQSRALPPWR
Chain of UniProt Q02086 (Q02086 whole entry, looked up): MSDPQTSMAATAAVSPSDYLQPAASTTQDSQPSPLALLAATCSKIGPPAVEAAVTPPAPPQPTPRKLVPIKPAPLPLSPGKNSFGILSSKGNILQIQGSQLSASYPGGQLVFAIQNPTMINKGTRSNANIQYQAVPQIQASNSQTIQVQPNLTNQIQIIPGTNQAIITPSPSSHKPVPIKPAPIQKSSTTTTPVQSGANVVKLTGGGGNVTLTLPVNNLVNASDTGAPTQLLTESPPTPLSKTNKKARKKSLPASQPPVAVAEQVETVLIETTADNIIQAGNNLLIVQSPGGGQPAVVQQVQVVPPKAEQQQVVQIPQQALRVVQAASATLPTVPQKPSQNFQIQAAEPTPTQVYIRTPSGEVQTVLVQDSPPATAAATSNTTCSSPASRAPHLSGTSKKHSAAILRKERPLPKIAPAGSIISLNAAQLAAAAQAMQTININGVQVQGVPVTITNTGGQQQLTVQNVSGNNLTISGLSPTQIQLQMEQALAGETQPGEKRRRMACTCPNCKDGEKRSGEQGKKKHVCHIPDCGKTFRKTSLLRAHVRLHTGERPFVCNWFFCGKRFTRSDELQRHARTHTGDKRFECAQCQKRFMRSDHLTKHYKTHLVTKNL
Chain of UniProt Q9BYX2 (Q9BYX2 whole entry, looked up): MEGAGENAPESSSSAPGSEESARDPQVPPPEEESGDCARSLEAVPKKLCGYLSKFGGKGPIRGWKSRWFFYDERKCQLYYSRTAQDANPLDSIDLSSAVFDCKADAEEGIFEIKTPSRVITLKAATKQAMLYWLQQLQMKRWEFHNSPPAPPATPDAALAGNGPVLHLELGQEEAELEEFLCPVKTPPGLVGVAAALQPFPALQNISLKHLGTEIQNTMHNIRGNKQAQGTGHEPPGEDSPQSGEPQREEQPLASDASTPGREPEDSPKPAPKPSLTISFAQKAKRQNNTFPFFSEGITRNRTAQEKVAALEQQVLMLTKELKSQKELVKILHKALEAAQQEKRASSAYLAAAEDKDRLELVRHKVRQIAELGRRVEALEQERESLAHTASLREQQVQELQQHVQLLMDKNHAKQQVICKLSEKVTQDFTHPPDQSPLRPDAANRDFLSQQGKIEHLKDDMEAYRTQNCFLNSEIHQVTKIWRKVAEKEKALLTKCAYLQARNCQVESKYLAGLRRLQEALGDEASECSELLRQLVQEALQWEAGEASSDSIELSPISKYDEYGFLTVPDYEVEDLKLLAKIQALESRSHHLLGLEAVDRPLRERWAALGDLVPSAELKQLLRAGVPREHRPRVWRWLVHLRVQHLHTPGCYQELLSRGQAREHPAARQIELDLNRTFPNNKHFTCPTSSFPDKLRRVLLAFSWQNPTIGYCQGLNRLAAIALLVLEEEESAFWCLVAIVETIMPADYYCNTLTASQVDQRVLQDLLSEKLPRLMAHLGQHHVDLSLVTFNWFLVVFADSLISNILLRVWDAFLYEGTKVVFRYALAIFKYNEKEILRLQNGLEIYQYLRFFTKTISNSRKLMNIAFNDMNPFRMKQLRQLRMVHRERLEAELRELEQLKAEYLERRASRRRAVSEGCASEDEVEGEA
Chain of UniProt Q9NXE4 (Q9NXE4 whole entry, looked up): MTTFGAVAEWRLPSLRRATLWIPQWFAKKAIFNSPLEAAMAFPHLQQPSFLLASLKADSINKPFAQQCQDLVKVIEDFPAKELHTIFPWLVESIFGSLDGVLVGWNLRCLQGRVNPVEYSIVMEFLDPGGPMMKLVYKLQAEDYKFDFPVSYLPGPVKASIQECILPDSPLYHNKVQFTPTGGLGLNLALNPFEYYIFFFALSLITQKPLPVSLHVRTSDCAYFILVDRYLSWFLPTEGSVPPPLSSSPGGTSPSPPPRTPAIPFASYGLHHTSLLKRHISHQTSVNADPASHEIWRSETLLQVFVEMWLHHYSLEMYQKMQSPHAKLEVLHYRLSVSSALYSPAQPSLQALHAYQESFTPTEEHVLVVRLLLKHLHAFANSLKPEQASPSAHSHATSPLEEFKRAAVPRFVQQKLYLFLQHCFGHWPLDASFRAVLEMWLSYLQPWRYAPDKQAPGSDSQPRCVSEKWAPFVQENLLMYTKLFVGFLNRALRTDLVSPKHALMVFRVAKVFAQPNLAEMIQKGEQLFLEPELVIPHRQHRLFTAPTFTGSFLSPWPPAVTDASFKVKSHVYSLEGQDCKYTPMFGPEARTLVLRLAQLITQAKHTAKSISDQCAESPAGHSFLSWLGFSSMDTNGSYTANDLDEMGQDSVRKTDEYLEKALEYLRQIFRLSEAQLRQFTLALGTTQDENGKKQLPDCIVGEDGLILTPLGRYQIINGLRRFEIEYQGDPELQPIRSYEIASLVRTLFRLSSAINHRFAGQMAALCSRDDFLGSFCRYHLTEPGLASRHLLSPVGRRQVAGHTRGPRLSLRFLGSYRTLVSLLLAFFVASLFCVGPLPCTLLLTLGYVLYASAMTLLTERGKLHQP
Chain of UniProt Q96BZ9 (Q96BZ9 whole entry, looked up): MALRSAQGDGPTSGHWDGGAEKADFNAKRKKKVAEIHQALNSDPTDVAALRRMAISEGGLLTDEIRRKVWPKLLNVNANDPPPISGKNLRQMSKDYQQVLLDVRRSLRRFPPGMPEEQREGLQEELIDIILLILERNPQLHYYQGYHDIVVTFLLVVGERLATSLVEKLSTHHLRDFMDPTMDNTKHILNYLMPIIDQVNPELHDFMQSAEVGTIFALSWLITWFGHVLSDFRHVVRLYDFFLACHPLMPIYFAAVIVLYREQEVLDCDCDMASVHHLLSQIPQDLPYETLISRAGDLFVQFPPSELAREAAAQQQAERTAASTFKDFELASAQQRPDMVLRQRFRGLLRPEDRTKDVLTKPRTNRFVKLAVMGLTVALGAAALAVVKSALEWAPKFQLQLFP
Chain of UniProt Q13242 (Q13242 whole entry, looked up): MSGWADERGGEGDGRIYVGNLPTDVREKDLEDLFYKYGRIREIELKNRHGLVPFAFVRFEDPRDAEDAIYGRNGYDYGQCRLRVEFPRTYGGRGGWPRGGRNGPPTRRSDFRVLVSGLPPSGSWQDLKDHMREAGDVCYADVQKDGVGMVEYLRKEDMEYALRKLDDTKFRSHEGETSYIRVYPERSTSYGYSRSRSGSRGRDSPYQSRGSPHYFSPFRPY
Chain of UniProt O60749 (O60749 whole entry, looked up): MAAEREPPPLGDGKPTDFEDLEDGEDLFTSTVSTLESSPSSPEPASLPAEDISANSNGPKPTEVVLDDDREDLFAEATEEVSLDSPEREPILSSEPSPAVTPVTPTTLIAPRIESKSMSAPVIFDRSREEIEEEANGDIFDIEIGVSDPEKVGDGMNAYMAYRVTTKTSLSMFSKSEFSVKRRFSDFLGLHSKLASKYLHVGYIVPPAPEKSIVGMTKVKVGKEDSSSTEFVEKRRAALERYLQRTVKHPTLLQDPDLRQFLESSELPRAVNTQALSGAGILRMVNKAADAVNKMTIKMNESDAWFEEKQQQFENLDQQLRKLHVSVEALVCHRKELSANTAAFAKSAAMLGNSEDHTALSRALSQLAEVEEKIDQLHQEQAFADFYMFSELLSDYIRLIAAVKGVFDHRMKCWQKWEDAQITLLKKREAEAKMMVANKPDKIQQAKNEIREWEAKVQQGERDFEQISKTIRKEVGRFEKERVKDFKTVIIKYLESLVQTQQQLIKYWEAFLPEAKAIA
Chain of UniProt Q5JUR7 (Q5JUR7 whole entry, looked up): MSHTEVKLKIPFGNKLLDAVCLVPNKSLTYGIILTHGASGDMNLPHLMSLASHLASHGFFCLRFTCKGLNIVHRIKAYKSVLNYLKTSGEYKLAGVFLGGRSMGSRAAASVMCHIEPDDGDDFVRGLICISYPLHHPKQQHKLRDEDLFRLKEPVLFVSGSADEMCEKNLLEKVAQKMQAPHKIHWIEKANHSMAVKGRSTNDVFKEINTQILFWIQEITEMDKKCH

Target | log2 fold change (Tubastatin A) | log2 fold change [1] | log2 fold change (rucaparib) | log2 fold change (encorafenib) | log2 fold change [2] | log2 fold change (alisertib) | log2 fold change [3] | log2 fold change (gefitinib) | log2 fold change [4] | log2 fold change (lapatinib) | log2 fold change (pictilisib) | log2 fold change (sotrastaurin) | log2 fold change (alvocidib) | log2 fold change (defactinib) | log2 fold change [5] | log2 fold change (filanesib) | log2 fold change (zotarolimus) | log2 fold change (idasanutlin) | log2 fold change (saracatinib) | log2 fold change [6]
TAOK2 (UniProt Q9UL54) | -0.003 | 0.244 | -0.012 | -0.028 | 0.189 | 0.107 | -0.02 | -0.095 | 0.003 | 0.022 | 0.003 |  |  |  |  |  |  |  |  | 
TBC1D20 isoform 3 (UniProt Q96BZ9) |  | 0.004 | 0.05 | 0.074 | 0.026 | -0.089 | 0.102 | 0.148 | -0.032 | -0.03 | -0.073 | 0.053 | -0.428 | -0.044 | -0.068 | -0.023 | 0.136 | -0.184 |  | 
STK17B (UniProt O94768) |  | -1.03 (active) |  |  | 0.01 |  |  |  |  |  |  |  |  |  |  |  |  |  |  | 
SP2 (UniProt Q02086) |  |  | 0.324 | -0.025 | -0.319 |  |  |  |  |  |  | 0.091 |  |  |  | 0.012 |  | 0.277 | 0.09 | -0.132
SRSF9 (UniProt Q13242) |  | -0.145 | 0.376 | 0.149 | -0.088 | -0.118 | -0.09 | -0.068 | -0.128 | 0.155 | -0.036 | -0.015 | 0.27 | 0.276 | -0.024 | 0.378 | -0.026 | 0.297 | 0.022 | 0.097
SNX2 isoform 2 (UniProt O60749) |  |  | 0.024 | -0.141 | 0.258 |  | 0.462 |  |  | 0.041 |  | 0.003 | -0.078 | -0.155 | 0.097 | -0.234 | 0.022 | -0.054 | -0.002 | 0.176
SMPD4 isoform 2 (UniProt Q9NXE4) | -0.054 |  |  |  | -0.011 | -0.117 | -0.308 |  | 0.003 | 0.131 | -0.108 |  | -0.07 | 0.094 | -0.19 |  | 0.043 | -0.16 | 0.028 | 0.02
TEX30 (UniProt Q5JUR7) | 0.022 | 0.015 |  |  | -0.063 | 0.029 | 0.07 | -0.079 | 0.031 | -0.029 | 0.057 |  | -0.177 | -0.096 | 0.017 |  | 0.031 | -0.02 | -0.065 | -0.026
TBC1D2 (UniProt Q9BYX2) |  |  | 0.264 | 0.122 |  | -0.053 |  |  | -0.211 |  | -0.097 |  |  |  |  |  |  | 0.016 |  | 
